# From PubChem
# Most compounds without a hit are left out; they make up all but 3.4% or so of the library.
# GalR3 antagonist: antagonists of human GalR3; O60755; HEK293 GalR3-CNG cAMP membrane potential fluorescence; galR3 body fused to GalR1 C-terminus; inhibition, % at 3 µM; 0.44% of 360,000 active; AID 651719;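 active = inhibition above the screen-wide average plus 3 SD, cut at about 13% in these data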;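 also: forskolin and galanin both at EC90 stimulate the cells; cAMP rise reported by CNG channel membrane potential dye signal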
# SMARCA2 activ: increases SMARCA2 function in MMTV reporter cells; MG213 cells, MMTV-luciferase reporter, dexamethasone, overnight; activation, % at 9.1 µM; 1% of 370,000 active; in the data active = activation above about 7.8%
# COUP-TFII inh: blocks human COUP-TFII nuclear receptor | inhibition, % at 8.6 µM | HEK293T NGFI-A luciferase reporter, luminescence | P24468 | 0.7% of 370,000 active;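 active = inhibition above a per-plate cutoff, mean inhibition of test wells between control levels plus 3 SD, cut at about 38% in these data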;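 also: cells cotransfected with COUP-TFII expression vector driving the NGFI-A reporter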
# Target sequence (P24468 whole entry, looked up): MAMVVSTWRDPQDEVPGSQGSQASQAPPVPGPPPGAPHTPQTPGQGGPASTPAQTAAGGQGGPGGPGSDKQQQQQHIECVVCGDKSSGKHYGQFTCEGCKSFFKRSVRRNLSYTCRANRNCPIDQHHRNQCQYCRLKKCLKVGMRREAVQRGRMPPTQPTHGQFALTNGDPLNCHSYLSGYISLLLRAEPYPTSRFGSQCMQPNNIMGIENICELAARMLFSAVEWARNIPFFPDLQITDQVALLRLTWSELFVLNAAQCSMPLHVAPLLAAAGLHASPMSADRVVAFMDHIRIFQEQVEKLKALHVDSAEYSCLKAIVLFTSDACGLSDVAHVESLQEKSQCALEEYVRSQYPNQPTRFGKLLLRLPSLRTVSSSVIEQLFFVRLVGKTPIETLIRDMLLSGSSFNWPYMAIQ
# FXN GAA850 act: frataxin GAA850 promoter activation. activation, % at 6 µM. HEK293 lucGAA850 FXN promoter luciferase reporter, 24 h; percent of 10 µM SAHA response. 0.56% of 360,000 active. AID 540364;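 active = activation above the average of all compounds screened plus 3 SD, cutoff fixed separately per campaign, cut at about 7.5% in these data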
# Gli-Sufu antag: antagonists of Gli-Sufu signaling; Sufu-KO-LIGHT fibroblasts, Gli luciferase reporter luminescence; inhibition, % at 5 µM; 0.74% of 340,000 active; AID 588413;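 active = inhibition above about 55%, limit read from the data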
# Cardio protect: modulators protecting cardiomyocytes from myocardial damage. AID 588492. protection from H2O2 cell death, % at 20 µM. H9c2 cardiomyocytes, H2O2 injury protection, ATPLite, 2 h. 0.63% of 360,000 active;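 active = compounds giving at least 50% protection of heart cells from peroxide-induced death in the single-dose screen, raw or plate-pattern-corrected value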
# SMARCA2 conf: confirmation of SMARCA2 (BRM) function activators | shares compounds with SMARCA2 activ | MG213 cells, MMTV-luciferase with dexamethasone, luminescence, overnight; MG213 cells expressing E1A, Rb sequestered; DMSO wells 0%, reference activator 100% | activation, % at 9.1 µM | 30% of 3,500 active | AID 652260;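 active = activation above its plate's cutoff, the mean activation of tested wells plus 3 SD, cut at about 7.9% in these data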
# VP16 Luc act: GAL4-VP16 reporter activation counter-screen | AID 686939 | 41% of 3,500 active | shares compounds with SMARCA2 activ | HEK293 GAL4-VP16 pG5luc reporter, luciferase luminescence; scaled: DMSO wells 0%, SAHA wells 100% | activation, % at 9.1 µM;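 active = activation above the solvent-only control well mean plus 3 SD, averaged across control plates, cut at about 5.2% in these data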
# A number is an active result; n = inactive; x = not tested or not shown.
SMILES,GalR3 antagonist,SMARCA2 activ,COUP-TFII inh,FXN GAA850 act,Gli-Sufu antag,Cardio protect,SMARCA2 conf,VP16 Luc act
O=C(Nc1nnc(-c2ccco2)o1)c1ccc(Cl)s1,n,n,n,n,n,n,x,x
COc1ccccc1CNC(=O)C1CCCN(S(=O)(=O)c2cccs2)C1 (centres undefined),n,n,n,n,n,n,x,x
CCN(C(=O)COC(=O)/C(C#N)=C/c1ccc(N(C)C)cc1)C1CCS(=O)(=O)C1 (centres undefined),n,8.3,n,n,n,n,n,n
c1ccc2c(c1)ncn2-c1cncnc1,n,n,n,x,x,n,x,x
COc1cccc(NC(=O)c2ccc3nsnc3c2)c1,n,8.1,n,n,n,n,n,10
Cc1cc(NC2CCCC2)n2nc(C)c(-c3ccccc3)c2n1,n,n,n,n,n,n,x,x
Cc1ccc(C(=O)CSc2nc3ccccc3c(=O)[nH]2)cc1,n,9.6,n,n,n,47,n,n
Cc1cnc(NC(=O)CCCc2nc3ccccc3s2)s1,n,27,n,n,n,n,29,n
Cc1c(NS(=O)(=O)c2cccc(C(=O)Nc3cccc(F)c3)c2)c(=O)n(-c2ccccc2)n1C,n,n,n,n,n,n,x,x
O=[N+]([O-])c1ccc(N/N=C/C=C/c2ccco2)cc1,n,8.2,n,n,n,n,n,6.5
O=C(N/N=C/c1ccc2c(c1)OCO2)c1cccs1,n,9.2,n,n,n,n,11,7.8
COc1cccc(/C=N/NC(=O)CN(C2=NS(=O)(=O)c3ccccc32)c2ccccc2)c1,n,n,n,n,n,n,x,x
Cc1ccc(S(=O)(=O)N2CCN(C(=O)C(O)c3ccccc3)CC2)cc1 (centres undefined),n,n,n,x,x,x,x,x
Cc1ccc(S(=O)(=O)/N=C(/c2ccccc2)N2CCOCC2)cc1,n,8.2,n,n,n,n,n,n
O=S1(=O)CCSC[C@@H](CN2CCOCC2)N1,n,n,n,x,x,x,x,x
CCOC(=O)c1oc2ccccc2c1NC(=O)c1cccc(OC)c1,n,n,n,n,n,n,x,x
O=C(/C=C/Nc1cccc(O)c1)c1ccccc1,n,8.1,n,n,n,n,n,8.1
COc1ccc(-n2nc(C(=O)NCC(=O)N3CCC(C)CC3)c3ccccc3c2=O)c(OC)c1,n,n,n,n,n,n,x,x
COc1ccccc1N1CCN(S(=O)(=O)c2ccc(-n3cnnn3)cc2)CC1,n,n,n,n,n,n,x,x
CCc1ccc(OCC(=O)NC(=S)Nc2ccc(F)cc2)c(Br)c1,n,8.9,n,n,n,n,n,n
O=C(CNCc1ccccc1Cl)Nc1ccc2c(c1)OCCO2,n,13.3,n,n,n,n,12.7,6.9
Cc1ccc(CC(=O)O/N=C(\N)c2ccccn2)cc1,n,8.9,n,n,n,n,9.7,8.4
COc1ccc2oc(C(=O)OCC(=O)N3CCCCC3C)c(C)c2c1 (centres undefined),n,8.4,n,n,n,n,n,n
O=C(NCc1cccs1)c1cccnc1Cl,n,11,n,n,n,n,n,n
Cc1ccc(OCc2nnc(SCC(=O)N3C(C)CCCC3C)o2)cc1 (centres undefined),n,n,n,n,n,n,x,x
SMILES,GalR3 antagonist,SMARCA2 activ,COUP-TFII inh,FXN GAA850 act,Gli-Sufu antag,Cardio protect,SMARCA2 conf,VP16 Luc act
CCN(C[C@H]1N[C@@](C)(C(=O)OC)[C@H]2C(=O)N(Cc3ccccc3)C(=O)[C@@H]12)C(=O)Nc1ccccc1,n,n,n,n,n,n,x,x
CSc1ccc(CN2C(=O)C(F)(F)Oc3c(C(C)=O)cccc32)cc1,x,x,x,n,x,n,x,x
O=S1(=O)CCOCCCN1Cc1ccc(Cl)cc1,n,n,n,n,n,n,x,x
Cc1[nH]nc(SCC(=O)N2CCCCC2)c1[N+](=O)[O-],n,n,n,n,n,n,x,x
COc1ccc(N2CC(C(=O)Nc3cc(C)on3)CC2=O)cc1 (centres undefined),n,8.0,n,n,n,n,n,n
O=C(/C=C/Nc1ccc(F)c(Cl)c1)c1ccccc1,n,9.3,n,n,n,n,n,13.3
COc1cccc(-c2nnc3n2N=C(c2ccc(Cl)cc2)CS3)c1,x,n,n,x,x,x,x,x
COc1ccc(Cc2c(-c3cccc(Cl)c3)nc3ccc(C)cn23)c(C)c1,n,n,n,x,x,n,x,x
O=C(CCN1C(=O)c2ccc([N+](=O)[O-])cc2C1=O)Nc1ccccc1C(=O)O,n,n,n,n,n,n,x,x
COc1ccc(C(=O)Nc2c(N)nc(SCC(=O)N3CCCCCC3)[nH]c2=O)cc1OC,x,n,n,n,n,n,x,x
O=C(Cc1ccc(-c2ccccc2)cc1)Nc1ccccn1,n,9.9,n,n,n,n,16,n
CN(C)Cc1ccc(CNC(=O)c2ccc(Cl)c(S(=O)(=O)NC3CC3)c2)cc1,n,9.0,n,n,n,n,n,n
C/C(=N/NC(=O)Nc1ccccc1)c1ccc(C)cc1,n,8.7,n,n,x,n,n,n
CCc1ccc(C(O)c2ncc(-c3ccccc3F)[nH]2)cc1 (centres undefined),n,13.3,n,n,x,n,n,n
COc1ccc(CCNC(=O)CC(c2ccccc2)c2cc(C)ccc2O)cc1OC (centres undefined),x,x,x,n,n,n,x,x
CCc1cccc2c(C(=O)CN3C(=O)NC4(CCCCCC4)C3=O)c[nH]c12,n,11,n,n,n,n,13,n
CCN1C(=O)[C@H]2[C@@H](c3ccc(Cl)cc3)N3C(=O)CN(CC4CC4)C(=O)[C@@]3(C)[C@H]2C1=O,n,n,n,n,n,n,x,x
COc1ccc(C(=O)OCC(N)=O)cc1[N+](=O)[O-],n,11,n,n,n,n,n,n
Cc1cc(C)nc(SC(C(=O)O)c2ccccc2)n1 (centres undefined),n,n,n,n,n,n,x,x
O=C(Nc1ccc(F)cc1)c1cc2ccccc2o1,n,n,n,n,n,n,x,x
COc1ccc2nc3ccccc3[n+]([O-])c2c1,n,8.4,n,n,n,n,n,6.2
O=C(OCC(=O)N1CCOCC1)c1cccc(S(=O)(=O)N2CCCc3ccccc32)c1,n,n,n,n,n,n,x,x
COCCn1c(=S)[nH]c2ccc(N(C)C)cc2c1=O,n,n,n,n,n,n,x,x
O=C(Oc1c(CN2CCOCC2)cc(Cl)c2cccnc12)c1ccccc1Br,n,8.7,n,n,n,n,24,n
CC(C)C(=O)N1CCN(c2ccccc2NC(=O)COc2ccc(C3CCCCC3)cc2)CC1,n,n,n,n,n,n,x,x
